# From ChEMBL document CHEMBL3988442, “University of Dundee, Small-Polar-MMV Screening Library” (2021)
# Columns and labels:
# [1] = target: T1, Aspartate--tRNA(Asp/Asn) ligase (Mycobacterium tuberculosis (strain ATCC 25618 / H37Rv)) (UniProt P9WFW3); experiment: Assay for Asp RNA synthetase-1 from Mycobacterium tuberculosis; format: functional; design: scale not given: direction of the effect not stated beside the values; settings: 30 µM; also: in the data most compounds retested in dose-response had high values
# T1 sequence (whole entry): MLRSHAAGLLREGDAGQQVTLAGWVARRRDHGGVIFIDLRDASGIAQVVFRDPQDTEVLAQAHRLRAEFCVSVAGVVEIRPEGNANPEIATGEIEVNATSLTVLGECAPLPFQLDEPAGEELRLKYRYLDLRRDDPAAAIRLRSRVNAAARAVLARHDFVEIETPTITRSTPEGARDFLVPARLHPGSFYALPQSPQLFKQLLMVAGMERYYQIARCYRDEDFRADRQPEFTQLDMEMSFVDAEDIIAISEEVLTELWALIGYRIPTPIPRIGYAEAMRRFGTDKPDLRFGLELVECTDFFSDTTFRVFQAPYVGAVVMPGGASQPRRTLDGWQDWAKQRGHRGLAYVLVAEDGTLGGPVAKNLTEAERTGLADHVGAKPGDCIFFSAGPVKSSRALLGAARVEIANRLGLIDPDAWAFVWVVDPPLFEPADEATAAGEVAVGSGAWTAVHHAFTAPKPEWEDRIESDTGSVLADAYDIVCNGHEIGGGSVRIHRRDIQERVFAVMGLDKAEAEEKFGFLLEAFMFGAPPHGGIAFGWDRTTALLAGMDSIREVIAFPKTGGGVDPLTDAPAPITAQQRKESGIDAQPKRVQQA
# [2] = target: Shiga toxin 2 (Escherichia coli O157:H7) (UniProt P09385+P09386); experiment: E. coli 0.157:H7 Shiga Toxin SOP - stx2 screening assay; format: functional; design: scale not given: direction of the effect not stated beside the values; settings: 30 µM
Structure (SMILES),Percent Effect [1] [%],Percent Effect [2] [%]
O=C(c1ncccn1)N1C[C@H]2CCC[C@@]2(COCc2ccncc2)C1,-2.08,-24.5
COC(=O)CN1CC(c2nc(Cc3ccccc3)no2)C1,-4.57,-14.5
COc1cc(CNCCc2cnn(C)c2)cc2c1OCCO2,-1.03,10.4
COc1ccc(OC)c(NC(=O)c2nc3ccccc3n(C)c2=O)c1,1.01,-23.2
Cc1cc(N2CCC(NC(=O)C3CC3)CC2)nc(-c2ccncc2)n1,0.463,-21.4
Cc1nccn1Cc1nnc(C2CCCN(Cc3cccnc3)C2)n1C (stereo not given),-2.79,4.73
Cc1cn2c(n1)CCC(NC(=O)c1c[nH]c(C)n1)C2 (stereo not given),-7.1,14.6
COCCN1CC[C@@H]2O[C@@H](COCC(=O)N3CCCC3)CC[C@@H]21,-4.13,-8.7
CC(c1nc(C2CC2)no1)N1CCN(c2ccc(C#N)cn2)CC1 (stereo not given),-0.15,-13.8
COc1cccc(CN2CCC3(CCN(C(=O)[C@H]4CCCO4)CC3)C2)c1,2.09,-47.5
